High-throughput results: PubChem, National Center for Advancing Translational Sciences (NCATS)
TSHR ag: qHTS Assay for Agonists of the Thyroid Stimulating Hormone Receptor; Thyrotropin receptor (Homo sapiens), P16473; HEK293-CNG-TSHR cells (CNG channel as cAMP sensor), membrane potential dye, cAMP; Potency, µM (titrated, usually from 57.1 µM), hits mostly activators; 73,000 compounds, 0.48% hits; AID 926, 2007; active = well fitted activation curve with a large enough effect in the main read-out, with a control signal flat, not every such curve was filed as active; inconclusive = small, poorly fitted or top-dose-only effect, or a change in a side signal; inactive = no such curve, though single readings can be large or run the other way; reference of the percent scale not stated here;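 note: the control signal comes from parental cells without the receptor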
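HEK 293 cells stably expressing TSHR and a cAMP-gated CNG channel; parental CNG-only cells as counterscreen. Cells preloaded 60 min with membrane potential dye plus 100 uM RO 20-1724, then compound 30 min; fluorescence read at 590 nm.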
ERK AVP block: qHTS Assay for Inhibitors of the ERK Signaling Pathway using a Homogeneous Screening Assay; HEK293-V1b, vasopressin-stimulated pERK AlphaScreen; Potency, µM (series often up to 57.5 µM), usual class: inhibitors; 72,000 compounds, 0.99% hits; note: nearly all actives have a fitted effect of over 55% in size
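Phosphorylated ERK1/2 detected via AlphaScreen bead proximity in lysates of V1b-expressing HEK293 cells given 25 nM vasopressin for 5 min after 30 min compound exposure (37 °C). AC50 from Hill equation; basal DMSO 0%, vasopressin 100%.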
HEK293 cAMP ctrl: qHTS Assay for Agonists of the Thyroid Stimulating Hormone Receptor: Activators of Intracellular cAMP Concentrations in Parental HEK 293 | Potency, µM (doses to about 57.1 µM), actives largely listed as activators | AID 938, 2007 | parental HEK293 CNG cAMP sensor, membrane potential fluorescence | 73,000 compounds, 2.5% hits; note: nearly all actives have a fitted effect of over 55% in size
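Parental HEK 293 cells stably expressing a modified CNG channel (no TSHR) report cAMP rise as membrane depolarization. Membrane potential dye with 100 uM RO 20-1724 was loaded for 60 min at room temperature, then compound added for 30 min; fluorescence read at 590 nm.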
CRE Fsk mod: Cell signaling CRE-BLA (Fsk stim); AID 662, 2007; Potency, µM (highest dose often 38.2 µM), most hits filed as activators; CHO CRE-bla reporter (cAMP response element driving beta-lactamase), forskolin EC10, beta-lactamase ratio; 71,000 compounds, 2.5% hits; active = well fitted activation curve with a large enough effect in the signal ratio, with a control signal flat, not every such curve was filed as active; inconclusive = small, poorly fitted or top-dose-only effect, or effect the other way, or a change in a side signal; the % refers to the signal ratio
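Titrated compounds plus EC10 NKH 477 on CHO CRE-bla cells, 3 h, 37 °C. CCF4, 2 h RT. Ratio 460/530 nm → AC50.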
IkB signaling: IkB Signaling | 110,000 compounds, 0.04% hits | Potency, µM (top dose mostly 57.1 µM) | AID 445, 2006 | ABC-DLBCL IkBa-CBG/CBR dual luciferase ratio, 4 h; response scale: scaled: untreated 0%, proteasome inhibitor 100%; active = well fitted curve in the direction sought with a large enough effect in the signal ratio, not every such curve was filed as active; inconclusive = small, poorly fitted or top-dose-only effect, or a change in a side signal; the % refers to the signal ratio;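 note: the direction sought is a rising ratio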
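In this assay, an IκBα–CBG68 fusion accumulates when IKK-driven degradation is blocked; native CBR normalizes for cell number. OCI-Ly3 cells were treated 4 h with compound and doxycycline, then green and red light read after Chroma-Glo addition.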
A number is an active result; – = inactive; ? = inconclusive; · = not tested or not shown; [ ] = remark or other dose. Sampled rows, rich in hits. Any-hit rate of the full collection: about 3.6%. Unless noted, calls come from the whole dose curve; as a rule, active = well fitted curve in the direction sought with a large enough effect; inconclusive = small, poorly fitted or top-dose-only effect, or another doubt; inactive = no such curve, though single readings can be large; an effect the other way counts as inactive or inconclusive.

SMILES | TSHR ag | ERK AVP block | HEK293 cAMP ctrl | CRE Fsk mod | IkB signaling
O=C(Cn1cnc2c(cnn2-c2ccccc2)c1=O)OCc1ccccc1 | ? | ? | ? | – | ?
CC(C)c1cc(C(=O)NCc2ccc(F)cc2)no1 | · | · | · | · | –
COc1ccc(C)cc1NC(=O)CSc1nnc(-c2ccc(C)cc2)o1 | ? | – | ? | – | –
O=c1sc2ccccc2n1COc1ccccc1 | ? | – | 25µM | – | –
CC(C)(C)Nc1nc(SCc2ccccc2)nc(N2CCOCC2)n1 | – | – | – | 2.5µM | –
COC(=O)c1ccc(OCC(O)CN2CCC(C)CC2)cc1 (stereo unspecified) | – | – | – | – | –
CC(NC(=O)c1ccccc1NC(=O)c1ccco1)C(=O)O (stereo unspecified) | – | – | – | – | –
O=C(CN1CCOCC1)OCCCc1ccccc1 | – | – | – | – | –
O=C(CN1C(=O)COc2ccccc21)N(Cc1cccnc1)Cc1ccccc1F | ? | – | 10µM | – | –
CS(=O)(=O)Nc1cccc(-c2nc(Nc3ccncc3)c3ccccc3n2)c1 | – | ? | – | 6.3µM | –[11.4 µM]
Cc1noc(C)c1S(=O)(=O)N1CCCC(C(=O)Nc2cccnc2)C1 (stereo unspecified) | – | – | – | – | –
COc1ccc(S(=O)(=O)N(C)c2ccc(C(=O)NCC3CCCO3)cc2)cc1 (stereo unspecified) | – | – | – | – | –
C=CCn1c2ccccc2c2nnc(SCC(=O)NC(C(=O)OC)C(C)C)nc21 (stereo unspecified) | – | – | – | 5µM | –
Nc1nc(N2CCOCC2)nc2ccccc12 | – | – | – | ? | –
COc1ccc(C)cc1NC(=O)c1cc2ccccc2o1 | ? | – | 20µM | ? | –
O=C(O)CCC(=O)N1CCC[C@H]1C(=O)O | ? | ? | ? | – | –
O=c1c(-c2ccccc2)nc2cnc(Oc3cccc(Cl)c3)nc2n1C1CC1 | ? | – | ? | ? | –[11.4 µM]
CCOc1ccc2[nH]c(=O)c(C(c3nnnn3C3CCCCC3)N3CCN(C)CC3)cc2c1 (stereo unspecified) | – | – | – | – | –
COC(=O)c1oc2ccc(Br)cc2c1NC(=O)CCCN1C(=O)c2ccccc2C1=O | – | · | – | – | –
O=C(CCC1CCCC1)N1CCN(S(=O)(=O)Cc2ccccc2)CC1 | – | ? | – | – | –
CCc1c(C)c2cc(Cl)c(O)c(CN(CC)CC)c2oc1=O | – | – | – | 10µM | –
CC1(Cc2cn(CCC#N)c3ccccc23)OCCO1 | 16µM | – | – | ? | –
COc1ccc(C(=O)Nc2ccc(-c3cn4ccsc4n3)cc2)cc1S(=O)(=O)N1CCOCC1 | – | – | – | 2µM | –
COc1ccccc1NC(=O)CSc1ncc(CO)n1Cc1ccc(F)cc1 | · | · | · | · | –
COc1ccc(-c2csc(N(CC3CCCO3)C(=O)c3ccco3)n2)cc1 (stereo unspecified) | ? | – | 20µM | ? | ?
SMILES | TSHR ag | ERK AVP block | HEK293 cAMP ctrl | CRE Fsk mod | IkB signaling
COc1cc(OC)cc(-c2cc3nc4c(c(N5CCN(c6cnccn6)CC5)n3n2)CCCC4)c1 | · | – | – | 1.6µM | –
CC(=O)NC(c1ccco1)c1ccc2cccnc2c1O (stereo unspecified) | – | 15.8µM | – | – | ?
CN(C)c1ccc2c(c1)OC(N)=C(C#N)C2c1cccc(F)c1 (stereo unspecified) | ? | ? | 32µM | ? | ?
Cc1ccc(-n2ncc3c(=O)n(CC(=O)N4CCCc5ccccc54)cnc32)cc1C | – | 25.1µM | – | – | ?
Cc1ccc(OCCn2c(C)c(/C=N/n3cnnc3)c3ccccc32)cc1 | – | – | – | 1.6µM | –
CCOC(=O)c1ccccc1NC(=O)CN1C(=O)c2ccccc2S1(=O)=O | – | – | – | – | –
O=C(c1ccco1)N1CCC[C@@]2(CCN(C(c3ccccc3)c3ccccc3)C2)C1 | ? | – | 16µM | ? | –[11.4 µM]
Cc1cc(C)n2nc(SCc3ncc(-c4ccccc4)o3)nc2n1 | – | – | – | ? | –
CC(=O)NC(CC(=O)O)C(=O)NC(CCC(=O)O)C(=O)O (stereo unspecified) | · | – | · | · | ·
C[C@H]1CC[C@@H]2[C@@H](C)[C@H]3[C@H](C[C@H]4[C@@H]5CC=C6C[C@@H](O[C@]7(O[C@H]8O[C@@H](C)[C@@H](O)[C@@H](O)[C@@H]8O)C[C@@H](O[C@@H]8O[C@H](CO)[C@@H](O)[C@H](O)[C@@H]8O)[C@@H](O)[C@H](CO)O7)CC[C@]6(C)[C@H]5CC[C@@]34C)N2C1 | – | – | – | – | –
COc1ccc(C(=O)N2CCC3(CCCN(C(=O)Nc4cccc(C#N)c4)C3)CC2)cc1 | 25.1µM | – | – | – | –[11.4 µM]
